# Assay results taken from ChEMBL document CHEMBL4513216, “Probing the Open Global Health Chemical Diversity Library for Multistage-Active Starting Points for Next-Generation Antimalarials” (ACS Infect Dis, 2020).
# About 2,700 (4%) of roughly 68,000 compounds showed an effect of 50% or more. This excerpt belongs to a sample that is enriched for strong results.
# System: Plasmodium berghei
# Experiment: Screen against P. berghei liver stage (PbLuc), transformed with Luciferase, at 2uM
# Format: functional, HepG2
# Conditions: tested at 2 uM
row,SMILES,INHIBITION [%]
1,O=S(=O)(CC1CCCO1)Nc1cc(Cl)ccc1-n1cccn1 (configuration not stated),-69.64
2,Cc1nn(C)c(N2CCOCC2)c1CNCc1ccc2c(c1)OCO2,18.01
3,CCc1ccc(C2CC(=O)Nc3c2c(=O)n(C)c2ncnn32)cc1 (configuration not stated),56.21
4,COC(=O)[C@H](C)NC(=O)c1nc(C2CC2)n(-c2ccccc2Cl)n1,13.65
5,O=C(Nc1cn[nH]c1)c1ccc(O)nc1,45.75
6,Cc1nc(CC(=O)N2CCCC(n3ccnc3C(C)C)C2)cs1 (configuration not stated),66.2
7,CCc1nc(C2CCCN(C(=O)c3cccc(C(N)=O)c3)C2)no1 (configuration not stated),-12.41
8,Cc1ccc(C2COCCN2C(=O)c2ccc(CN(C)C)cc2)o1 (configuration not stated),27.84
9,Cc1ccc(-c2nc(CN3CC(n4nc(C)cc4C)C3)no2)cc1,31.55
10,COc1ccccc1N1CCN(C(=O)c2ccoc2)CC1,-2.44
11,CCCn1cc(-c2cc(-c3c[nH]cn3)c(C#N)c(N)n2)c(C)n1,38.15
12,CC(NCc1cccs1)c1ccc(OCc2nccn2C)cc1 (configuration not stated),63.46
13,c1ccc(O[C@H]2COCCN(CC3CC3)C2)cc1,20.5
14,CN(CC(=O)NCc1cc2ccccc2o1)S(C)(=O)=O,-3.17
15,CCCN1CCN(Cc2cccc(OCC(N)=O)c2)[C@H]2CS(=O)(=O)C[C@H]21,64.52
16,CCCn1nnnc1CN(C)C(C)c1ccc(C)cc1 (configuration not stated),67.28
17,CN1CCc2[nH]nc(C(=O)N3CCCC4(CN(C)C(=O)O4)C3)c2C1 (configuration not stated),-15.16
18,O=C(CCCN1CCCCC1)N1CCN(C(=O)c2ccc[nH]2)CC1,2.7
19,O=C(N1CCCC1)N1C[C@H]2CCC[C@@]2(COCc2ccccn2)C1,5.44
20,Cc1cc(C(=O)NCCN2CCC(C)CC2)nn1C(C)(C)C,10.1
21,COc1ccnc(N2CCN(C(=O)Cc3ccsc3)CC2)n1,25.61
22,Cc1csc(N2CCCN(C(=O)c3c(C)noc3C)CC2)n1,24.65
23,COc1c(CNCCNC(=O)c2ccccc2)c(C)nn1C,33.82
24,C1CC(N2C[C@@H]3COC[C@]3(COCC3CCOCC3)C2)C1,22.96
25,O=C(c1ccc2[nH]c(=O)[nH]c2c1)N1CCC(Nc2cccnn2)CC1,53.45
26,Cc1csc2ncc(-c3ccnc(N4CCC[C@H](C(N)=O)C4)n3)c(=O)n12,43.16

row,SMILES,INHIBITION [%]
1,O=C(NCc1ncc(-c2ccccc2)o1)NC1CCC(O)CC1 (configuration not stated),13.58
2,Cc1ccc(C(=O)N2CC[C@H]3[C@H]2CCN3CC2CCOCC2)cc1F,-4.54
3,COc1ccc(CN2C[C@@H]3COC[C@@H](N4CCN(C)CC4)[C@@H]3C2)cc1,-54.53
4,COc1ccccc1C1=NOC(CC2(C(=O)NCCO)CCOCC2)C1 (configuration not stated),-39.01
5,O=C(c1ccccc1F)N1CCN(c2ccc(-n3cccc3)nn2)CC1,-17.9
6,Cc1ccc2cc(C(=O)N3CCC(O)(C(F)(F)F)CC3)ccc2n1,-13.42
7,O=C1CN(C(=O)c2cccc(OCc3cscn3)c2)CCN1,-7.02
8,O=C(Nc1cn[nH]c1)N1CCN(CCSc2ccccc2)CC1,-11.24
9,Cc1cnn(C2CCCN(C(=O)c3ccc(N(C)C)nn3)C2)c1 (configuration not stated),69.41
10,CCc1noc(CN(Cc2cccs2)C2CC2)n1,7.85
11,CN(C)C(C(=O)NCCn1cccc1)c1cccc(F)c1 (configuration not stated),3.58
12,Cc1cc(C(F)(F)F)nc(C2COCCN2S(C)(=O)=O)n1 (configuration not stated),6.64
13,CCc1nccn1CC(=O)N1C[C@@H]2CC[C@H]1CN(c1ncccn1)C2,-54.76
14,CNS(=O)(=O)CC(=O)N1CCC(c2cc3ccccc3[nH]2)CC1,-46.85
15,CN(CCc1cn[nH]c1)C(=O)C1CC(=O)N(Cc2ccccn2)C1 (configuration not stated),48.93
16,O=C(c1cccnc1O)N(CCO)Cc1cc(Br)ccc1F,52.89
17,CC(C)CN(C)Cc1c[nH]nc1-c1ccc(F)cc1F,-22.69
18,Cn1cc2c(n1)C(CNC1CCOCC1)OCC2 (configuration not stated),-10.78
19,O=C(C1CCOCC1)N1CCc2ncnc(-c3ccc(F)cc3)c2CC1,-7.01
20,CCCn1ccnc1-c1nccn1CCC(N)=O,43.44
21,CCN(CC)C(=O)CCc1c(C)nc2cc(O)nn2c1C,18.97
22,CC(C)N1CCOCC2(CCCN(C(=O)c3cncn3C)C2)C1 (configuration not stated),9.1
23,O=C(CCc1nccs1)N1CCCC(N2CCNC2=O)C1 (configuration not stated),7.74
24,O=C(c1ccco1)N1CCOCC2(CCN(C3CCOCC3)C2)C1 (configuration not stated),-68.56
25,Cc1cc(C(=O)N2CCN(c3nc4c(C(C)C)cccc4s3)CC2)on1,61.06
26,Cn1nc(Br)c2c(NCCS(N)(=O)=O)ncnc21,20.21
